# LASV entry inh = qHTS for Inhibitors of binding or entry into cells for Lassa Virus. Lassa virus pseudotype entry inhibition, cell reporter. Potency, µM (top dose mostly 37.9 µM), without a hit: at the top dose activity change, negative = inhibition, most hits filed as inhibitors. actives 1.2% (n = 300,000). AID 540256, 2011; calls by dose curve; tested in HEK293 cells; note: potency is the fitted concentration of half-maximal effect; nearly all actives have a fitted effect of over 50% in size
# Pf growth 48h = Primary qHTS for delayed death inhibitors of the malarial parasite plastid, 48 hour incubation | P. falciparum luciferase growth in erythrocytes, 48 h | Potency, µM (doses to about 28.7 µM), inactives show at the highest dose activity change, negative = inhibition, hits mostly inhibitors | actives 5.9% (n = 310,000); note: potency is the fitted concentration of half-maximal effect
#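 A one-generation exposure of luciferase-tagged malaria parasites in RPMI 1640/Albumax erythrocyte culture, 37 C and 5% CO2. Inhibition is inferred from decreased luminescence after adding detection reagent.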
# Pf growth 96h = Primary qHTS for delayed death inhibitors of the malarial parasite plastid, 96 hour incubation; P. falciparum luciferase reporter growth, 96 h; Potency, µM (top dose mostly 28.7 µM), for inactives: at the top dose activity change, negative = inhibition, hits mostly inhibitors; actives 6.9% (n = 320,000); note: potency is the fitted concentration of half-maximal effect
#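 Infected RBCs, 2% Hct / 0.05% parasitemia final; luciferase-reporter P. falciparum; cpd 96 h, 37 C, 5% CO2; luciferase detection reagent; luminescence.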
# HCMV inh = qHTS Assay for inhibitors of the human cytomegalovirus (HCMV); activity change, negative = inhibition, % at 57.5 µM; actives 4.5% (n = 410,000); HFF cells, HCMV-luciferase reporter, 72 h; active compounds read low; in the data active = activity change below about -60%; inconclusive = no clear call, values can overlap the other calls; inactive = above about -39%
#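 Cell-based, HFFs, 1000 cells/well, 16 h 37C; cpds in DMSO + HCMV-luc, MOI 1 PFU/cell; 72 h 37C; OneGlo luminescence after 5 min RT; norm. to buffer vs Salinomycin 10uM.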
# HCV inh = qHTS Assay for Inhibitors of Hepatitis C Virus (HCV); Huh7.5.1 HCVcc-Cre infection, luciferase reporter, 44 h; Potency, µM (top dose mostly 41.8 µM), for the others: at the highest dose activity change, negative = inhibition, most hits filed as inhibitors; actives 3.4% (n = 340,000); AID 651820, 2012; note: potency is the fitted concentration of half-maximal effect
#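 After 44 h co-culture of compound, cells and HCVcc-Cre (~0.5 moi), substrate is added for 15 min at room temperature and luciferase measured over 15 sec. Cells were seeded at 1,000/well and pre-cultured 4 h.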
# MARV entry inh = qHTS for inhibitors of binding or entry into cells for Marburg Virus | AID 540276, 2011 | actives 1.8% (n = 300,000) | Potency, µM (top dose mostly 37.8 µM), inactives show at the top dose activity change, negative = inhibition, actives largely listed as inhibitors | Marburg virus pseudotyped entry inhibition, cell reporter; calls by dose curve; tested in HEK293 cells; note: potency is the fitted concentration of half-maximal effect
# * = called active by the depositor; u = inconclusive; x = no result given; + = active, no number; [ ] = remark or other dose. An excerpt weighted towards active compounds, which were near 14% of everything screened. Unless noted, calls come from the whole dose curve; as a rule, active = well fitted inhibition curve with a large enough effect; inconclusive = small, poorly fitted or top-dose-only effect, or another doubt; inactive = no such curve, though single readings can be large or run the other way. % is set by controls: 0 for no effect and ±100 for the full control effect.
SMILES,LASV entry inh,Pf growth 48h,Pf growth 96h,HCMV inh,HCV inh,MARV entry inh
COCCN1C(=NCCc2cccnc2)NC(c2ccccc2)C(C(=O)OC)=C1C (stereo not drawn),-21%[14.3 µM],x,x,x,x,54%[14.2 µM]
O=C(O)[C@@H](O)[C@@H](O)[C@H](O)[C@H](O)CO,x,6µM*,8.5µM*,x,x,x
O=C(C1CCN(c2nnc(N3CCCC3=O)s2)CC1)N1CCN(c2cccc(C(F)(F)F)c2)CC1,x,u,-9%,-79*,u,x
CCOCCCNC(=O)c1cnc2sc(N3CCCCC3)nn2c1=O,-3%[46.1 µM],x,x,3,x,x
Cc1cc(NC(=O)CSc2nnc(-c3ccccc3)o2)no1,0%[46.1 µM],u,12µM*,15,3%,7%[46.1 µM]
CCN1CCN(Cc2ccc(NC(=O)c3ccc(C)c(NC(=O)c4ccno4)c3)cc2C(F)(F)F)CC1,x,u,u,-4,-19%,x
Cc1ccc(-c2c(C(=O)N/N=C/C3CC=CCC3)nnn2-c2nonc2N)cc1 (stereo not drawn),x,u,9.3µM*,-2,-5%,x
Cn1c(=S)oc2ccccc21,5%,-5%,10%,29,11%,2%[46.1 µM]
CCc1nn(Cc2cccc(F)c2)c(=O)c2cc3cc(C)ccc3n12,11%[46.1 µM],x,x,-5,x,-3%[46.1 µM]
Cc1[nH]c(C)c(S(=O)(=O)N2c3ccccc3CC2C)c1C(=O)N1CCCCC1 (stereo not drawn),x,-11%,15µM*,0,7%,x
COc1ccc(S(=O)(=O)Cc2ccc(C(=O)N3CCN(c4cccc(C)c4)C(C)C3)o2)cc1 (stereo not drawn),x,x,-29%,-25,u,1%
COc1ccc(NC(=O)Nc2ccc3c(c2)C(=O)N([C@H](C)CO)C[C@H](C)[C@H](CN(C)C)OCCCC[C@@H](C)O3)cc1,x,x,x,-3,x,x
COc1cccc(N2CCN(C(=O)CN(c3cc(C)cc(C)c3)S(=O)(=O)c3c(C)noc3C)CC2)c1,x,u,10µM*,-35,u,x
Cc1ccc(C)c(CN2CCSCC2)c1,4%,u,3%,-11,-5%,u
Cc1ccc(-c2cc(N)n(Cc3ccc(Cl)cc3)n2)cc1,-15%,53%,u,-22,10µM*,u
CCCCCC(O)(c1ccc(OCC)cc1)C(CN1CCOCC1)c1ccccc1 (stereo not drawn),u,2.1µM*,u,6,-5%,u
O=C(NCCN1CCOCC1)c1cc2n(n1)[C@@H](C(F)(F)F)C[C@H](c1ccc(F)cc1)N2,x,x,x,x,x,28%
CCc1nnc2n1N(C(C)=O)C(c1ccc(C(C)(C)C)cc1)=C(C(C)=O)S2,11µM*,x,x,-98*,x,x
Cc1ccccc1NC(=O)COc1ccc(Br)cc1CNCCCO,x,u,1.9µM*,-25,6%,x
O=C(Cc1cccs1)NCCN1CCOCC1,-2%,-8%,4.1µM*,-7,31%,17%
FC(F)(F)c1ccc(CN2C[C@@H]3C(c4ccccc4)C4(c5cccnc5)CC3(C4)[C@H]2c2ccccc2)cc1 (stereo partly drawn),x,2.3µM*,3.3µM*,-26,-19%,x
O=C1Cc2ccccc2C(c2ccc(Cl)cc2)N1 (stereo not drawn),u,u,-22%,0,0%,-8%
COc1ccccc1NC(=O)c1cc(-c2ccc(C)o2)nc2ccccc12,2%,0%,-15%,-71*,-2%,u

# From PubChem BioAssay
